{
  "source": "ChEMBL document CHEMBL4513216",
  "about": "“Probing the Open Global Health Chemical Diversity Library for Multistage-Active Starting Points for Next-Generation Antimalarials” (ACS Infect Dis, 2020)",
  "note": "Hit rate of the full screen: of about 69,000 compounds, about 8,600 (12%) showed an effect of 50% or more. This excerpt belongs to a sample that is enriched for strong results.",
  "data": [
    {"system": "Plasmodium berghei", "assay": "Screen against P. berghei liver stage (PbLuc), transformed with Luciferase, at 10uM", "format": "functional, HepG2", "settings": "tested at 10 uM", "units": {"INHIBITION": "%"}, "values": [
      {"compound": "COc1ccc(CN2C[C@@H]3CN(C(=O)[C@H]4CCCO4)C[C@@H]3C2=O)cc1", "INHIBITION": -43},
      {"compound": "Cc1cccc(N2CCN(CCC(=O)NCc3ccc(C)s3)CC2)c1", "INHIBITION": 71.2},
      {"compound": "COCC(c1cccc(C(F)(F)F)c1)N(C)C(=O)c1cccnc1", "note": "(configuration not stated)", "INHIBITION": -34.5},
      {"compound": "CCc1ccc(C2CCCN2C(=O)Cc2ccc(NC(C)=O)cc2)o1", "note": "(configuration not stated)", "INHIBITION": 65.8},
      {"compound": "Cc1cc(N2CCC3(CCCN(CCO)C3=O)C2)nc2ccccc12", "note": "(configuration not stated)", "INHIBITION": 57.2},
      {"compound": "Cc1noc(C)c1CN1CCN(C(C)c2nc(C3CC3)no2)CC1", "note": "(configuration not stated)", "INHIBITION": 59},
      {"compound": "CCN1CCC12CCN(C(=O)c1ccsc1)C2", "note": "(configuration not stated)", "INHIBITION": -30},
      {"compound": "CC(C)(C)c1noc(CN2CCCCC2Cn2cncn2)n1", "note": "(configuration not stated)", "INHIBITION": 39.15},
      {"compound": "COc1ccc2c(c1)CN(Cc1ccco1)C(=O)CCN2", "INHIBITION": 17.7},
      {"compound": "c1cc(-c2nccn2CCc2nc3c(s2)CCC3)ccn1", "INHIBITION": 11.6},
      {"compound": "Cc1ccsc1C(=O)N1CCCn2nnc(Cn3cccn3)c2C1", "INHIBITION": 60.3},
      {"compound": "CN(C)CC(=O)N1CCCCC1c1nc(N)ncc1-c1ccccc1", "note": "(configuration not stated)", "INHIBITION": 12.3},
      {"compound": "CCn1c(C)cc(C(=O)N2CCCC(n3ccnc3C)C2)c1C", "note": "(configuration not stated)", "INHIBITION": -11.3},
      {"compound": "O=C(NCC(=O)N1CCCc2ccccc21)c1c(O)cc(F)cc1F", "INHIBITION": 80.6},
      {"compound": "CS(=O)(=O)NCCCNC(=O)NCc1ccccc1", "INHIBITION": -40.2},
      {"compound": "Cc1cc(CN(C)c2nc(-c3ccco3)nc3c2CCN(C)CC3)on1", "INHIBITION": 30},
      {"compound": "Cc1ccc2nc(C)cc(C(=O)N[C@H]3COC[C@@H]3N3CCOCC3)c2c1", "INHIBITION": 66.5},
      {"compound": "CN1CC(=O)N(C2CCNCC2)Cc2c(NC3CCC3)ncnc21", "INHIBITION": -13},
      {"compound": "COCCN1C(=O)CCC12CCN(C(=O)CC1CC1)CC2", "INHIBITION": 21.6},
      {"compound": "CN(C)C(=O)CN1CCC2(CC1)CC(=O)c1ccc3ccccc3c1O2", "INHIBITION": 41.1},
      {"compound": "O=C1NCC2(CCCN(C(=O)Cn3nc4ccccc4n3)CC2)O1", "note": "(configuration not stated)", "INHIBITION": 4.87},
      {"compound": "CCn1nc(C)c2nc(C(C)C)nc(NCC(=O)N3CCOCC3)c21", "INHIBITION": 48.2},
      {"compound": "Cn1nccc1CCC(=O)N1CCCC(Cc2cccnc2)C1", "note": "(configuration not stated)", "INHIBITION": 56},
      {"compound": "O=C(c1cc(=O)n(-c2ccccc2)[nH]1)N1CCOCC(O)C1", "note": "(configuration not stated)", "INHIBITION": 0.546},
      {"compound": "CN(C)C(=O)c1cn[nH]c1C1(C)CCN(c2ncccn2)CC1", "INHIBITION": 12.45},
      {"compound": "CCc1nnc2n1CCN(Cc1cc(Cl)c3c(c1)OCCO3)C2", "INHIBITION": 10.235},
      {"compound": "Cc1c(C(=O)N2CCN(c3ccccn3)CC2)n(C)c2ccc(Cl)cc12", "INHIBITION": 34},
      {"compound": "Cc1csc2c(C3CCN(CCCOc4ccccc4)CC3)nc(C)n12", "INHIBITION": 46.7},
      {"compound": "COCCO[C@H]1CCN(C(=O)NC2CC2)[C@H]1Cc1cnn(C)c1", "INHIBITION": 62.8},
      {"compound": "O=S(=O)(NCc1ccccc1)N1CCN(c2ncccn2)CC1", "INHIBITION": 31},
      {"compound": "CCN(Cc1cccs1)C(=O)c1ccc(=O)n(C)c1", "INHIBITION": 28.7},
      {"compound": "Cc1cc(CNCc2c(C)n(CC(C)C)c3ccccc23)[nH]n1", "INHIBITION": 27.4},
      {"compound": "CCC(C)(C)n1nnnc1C(c1cccs1)N1CCCCC1", "note": "(configuration not stated)", "INHIBITION": 21.7},
      {"compound": "CCN(Cc1noc(C2CCC2)n1)C(=O)c1cnc2ccccc2c1", "INHIBITION": 7.44},
      {"compound": "Cc1ccc(CN2CCC3(CC2)CC(c2cccnc2)CO3)s1", "note": "(configuration not stated)", "INHIBITION": 50.1},
      {"compound": "Cc1noc([C@@H](C)NCc2cccc(Cl)c2)c1C(=O)O", "INHIBITION": 48.2},
      {"compound": "c1csc(CN2CCn3c(Cn4cncn4)cnc3C2)n1", "INHIBITION": 45.5},
      {"compound": "Cc1noc([C@@H]2C[C@H]3CN(C(=O)C4CCN(C)CC4)C[C@H]3O2)n1", "INHIBITION": 28.7},
      {"compound": "Cc1cc(=O)c(C(=O)N2CCCCC2c2ccc(F)cc2)c[nH]1", "note": "(configuration not stated)", "INHIBITION": -4.37},
      {"compound": "Cc1ccnc(C2CCN(S(=O)(=O)c3cn(C)cn3)CC2)n1", "INHIBITION": -10.5},
      {"compound": "CS(=O)(=O)N1CCCC(Cc2cnc(Br)cn2)C1", "note": "(configuration not stated)", "INHIBITION": 26.7},
      {"compound": "CC(C)c1noc(CCCC(=O)N2CCN(Cc3cccnc3)CC2)n1", "INHIBITION": -40.2},
      {"compound": "CC(C)c1cc(C2CCN(C(=O)Cn3cncn3)CC2)[nH]n1", "INHIBITION": 17},
      {"compound": "CCN(CC)C(=O)CN1CCCC1c1nc(C)c2c(n1)N(C)C(=O)CC2", "note": "(configuration not stated)", "INHIBITION": -0.55},
      {"compound": "CN(C(=O)c1ncn2c1CN(C)S(=O)(=O)c1ccccc1-2)C1CC1", "INHIBITION": -30},
      {"compound": "O=S(=O)(NCc1ccnc(-n2ccnc2)c1)c1cncc(F)c1", "INHIBITION": 2.93},
      {"compound": "Cc1ccnn1CCNC(=O)c1cnc(N(C)C)nc1", "INHIBITION": -43.452},
      {"compound": "CCN1CCC(NC(=O)N(C)Cc2csc3ccccc23)CC1", "INHIBITION": 27.6},
      {"compound": "CN1CC[C@H](c2nnc(Cc3c[nH]c4ccccc34)o2)C1", "INHIBITION": 24.9},
      {"compound": "CC(c1ccco1)N(C)Cc1cc2cc3c(cc2[nH]c1=O)OCO3", "note": "(configuration not stated)", "INHIBITION": 16.9},
      {"compound": "CC(C)N1CC[C@H]2[C@H](C[C@@H](Cn3cncn3)N2c2nccs2)C1", "INHIBITION": 0.71},
      {"compound": "FC1(F)CCN(Cc2ccccn2)CC12CCN(c1ncccn1)C2", "note": "(configuration not stated)", "INHIBITION": 47.5}
    ]}
  ]
}
